Laboratory results reported in PubChem BioAssay AID1159580 (chemical genetic matrix, 2015).
Several values for one entry are separate records, joined by “and”; a condition that tells them apart may be missing. Identical values can stand only once. The campaign covered roughly 5,500 compounds. About 2,000 (36%) were called active. About 18% were inconclusive and are not listed. Cut-off read from the data, not from the text of the source: active = normalized growth mostly below about 0.91 (no sharp cut-off); inconclusive = no clear call, values can overlap the other calls; inactive = mostly above about 0.92. The list shows a part of the results.

Test: chemical genetic growth profiling, strain panel (AID 1159580);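 note: tested at 20 µM; growth read once vehicle control cultures reached saturation at 30 °C; 1 = growth at the plate median or of vehicle wells; lower values mean less growth of the strain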
Conditions: S. cerevisiae deletion strains, growth OD
[1] = locus YGR229C, strain SMI1, stronger effect = lower value
[2] = locus YJR075W, strain HOC1, stronger effect = lower value

Measured: normalized growth

OCC1O[C@H](O)C(Cl)C(O)C1O (some centres undefined)
inactive: locus YAL013W, strain DEP1, stronger effect = lower value 1.01 | locus YAL040C, strain CLN3, stronger effect = lower value 1.01 | locus YCL061C, strain MRC1 (second series), stronger effect = lower value 1.01 | locus YDR363W, strain ESC2, stronger effect = lower value 0.977 | locus YER002W, strain NOP16, stronger effect = lower value 1 | [1] 0.994 | [2] 0.984 | locus YNL128W, strain TEP1, stronger effect = lower value 1.01 | locus YNL175C, strain NOP13, stronger effect = lower value 1.02 | locus YNL197C, strain WHI3, stronger effect = lower value 0.986 | locus YNL224C, strain SQS1, stronger effect = lower value 1 | locus YOR083W, strain WHI5 (second series), stronger effect = lower value 1.02 | locus YPL055C, strain LGE1, stronger effect = lower value 0.979 | locus YPL241C, strain CIN2, stronger effect = lower value 1.01

N[C@@H]1[C@@H](O)[C@H](O)[C@@H](CO)O[C@H]1O
inactive: locus YAL021C, strain ccr4, stronger effect = lower value 1.03 | locus YAL026C, strain drs2, stronger effect = lower value 1.01 | locus YAL030W, strain snc1, stronger effect = lower value 1.02 | locus YBL061C, strain skt5, stronger effect = lower value 1.03 | locus YBR009C, strain hhf1, stronger effect = lower value 1.02 | locus YBR021W, strain FUR4, stronger effect = lower value 1.01 | locus YBR023C, strain chs3, stronger effect = lower value 1.02 | locus YBR171W, strain sec66, stronger effect = lower value 1.04 | locus YBR229C, strain ROT2, stronger effect = lower value 1.01 | locus YBR231C, strain swc5, stronger effect = lower value 1.02 | locus YBR279W, strain paf1, stronger effect = lower value 1.03 | locus YCL011C, strain gbp2, stronger effect = lower value 1.02 | locus YCL016C, strain dcc1, stronger effect = lower value 1.02 | locus YCL029C, strain bik1, stronger effect = lower value 0.998 | locus YCL061C, strain MRC1, stronger effect = lower value 1.03 | locus YCL069W, strain vba3, stronger effect = lower value 1.02 | locus YCR088W, strain abp1, stronger effect = lower value 1.02 | locus YDL005C, strain med2, stronger effect = lower value 1.02 | locus YDL035C, strain GPR1, stronger effect = lower value 1 | locus YDL040C, strain nat1, stronger effect = lower value 1.01 | locus YDL074C, strain BRE1, stronger effect = lower value 1 | locus YDL101C, strain DUN1, stronger effect = lower value 1.01 | locus YDL185W, strain tfp1, stronger effect = lower value 1.01 | locus YDL192W, strain arf1, stronger effect = lower value 1.02 | locus YDR001C, strain nth1, stronger effect = lower value 1.02 | locus YDR069C, strain doa4, stronger effect = lower value 1.02 | locus YDR101C, strain arx1, stronger effect = lower value 0.975 | locus YDR137W, strain rgp1, stronger effect = lower value 1.03 | locus YDR150W, strain NUM1, stronger effect = lower value 1 | locus YDR159W, strain sac3, stronger effect = lower value 1.03 | locus YDR162C, strain NBP2, stronger effect = lower value 1 | locus YDR195W, strain ref2 1.04 | locus YDR297W, strain sur2, stronger effect = lower value 1.01 | locus YDR318W, strain mcm21, stronger effect = lower value 1 | locus YDR334W, strain swr1, stronger effect = lower value 1.02 | locus YDR335W, strain msn5, stronger effect = lower value 1.03 | locus YDR388W, stronger effect = lower value 1 | locus YDR392W, strain spt3, stronger effect = lower value 1 | locus YDR502C, strain sam2, stronger effect = lower value 1.01 | locus YEL003W, strain gim4, stronger effect = lower value 1.02 | locus YEL037C, strain rad23, stronger effect = lower value 1.02 | locus YEL061C, strain CIN8 (second series), stronger effect = lower value 1.02 | locus YEL061C, strain CIN8, stronger effect = lower value 1.02 | locus YER015W, strain faa2, stronger effect = lower value 1.03 | locus YER016W, strain bim1, stronger effect = lower value 1.01 | locus YER110C, stronger effect = lower value 1 | locus YER111C, strain swi4, stronger effect = lower value 1.03 | locus YER155C, strain BEM2 (second series), stronger effect = lower value 1.05 | locus YER155C, strain BEM2, stronger effect = lower value 1 | locus YER167W, strain BCK2, stronger effect = lower value 1.01 | locus YFR010W, strain ubp6, stronger effect = lower value 1.01 | locus YGL078C, strain dbp3, stronger effect = lower value 1.01 | locus YGL086W, strain mad1, stronger effect = lower value 0.999 | locus YGL167C, strain pmr1, stronger effect = lower value 1.03 | locus YGL173C, strain kem1, stronger effect = lower value 1.03 | locus YGL227W, strain vid30, stronger effect = lower value 1.02 | locus YGL240W, strain doc1, stronger effect = lower value 1.04 | locus YGL248W, strain PDE1, stronger effect = lower value 1.01 | locus YGL253W, strain hxk2, stronger effect = lower value 1.02 | locus YGR078C, strain PAC10, stronger effect = lower value 1 | locus YGR135W, strain pre9, stronger effect = lower value 1.05 | [1] 1 | locus YGR252W, strain gcn5, stronger effect = lower value 1.01 | locus YHR013C, strain ard1, stronger effect = lower value 1.06 | locus YHR027C, strain rpn1, stronger effect = lower value 1.06 | locus YHR030C, strain SLT2, stronger effect = lower value 1 and 0.98 | locus YHR079C, strain IRE1 (second series), stronger effect = lower value 1.01 | locus YHR079C, strain IRE1, stronger effect = lower value 0.968 | locus YHR094C, strain hxt1, stronger effect = lower value 0.998 | locus YHR129C, strain ARP1, stronger effect = lower value 0.994 | locus YHR142W, strain chs7, stronger effect = lower value 1.01 | locus YHR200W, strain rpn10, stronger effect = lower value 1.01 | locus YIL066C, strain RNR3, stronger effect = lower value 1 | locus YIL073C, strain SPO22, stronger effect = lower value 1.04 | locus YIL125W, strain kgd1, stronger effect = lower value 1.01 | locus YIR030C, strain dcg1, stronger effect = lower value 1.01 | locus YJL092W, strain hpr5, stronger effect = lower value 1.03 | locus YJL095W, strain BCK1 (second series), stronger effect = lower value 1.01 | locus YJL095W, strain BCK1, stronger effect = lower value 1.01 and 0.986 | locus YJL115W, strain asf1, stronger effect = lower value 1.03 | locus YJL129C, strain trk1, stronger effect = lower value 1.04 | locus YJL134W, strain LCB3, stronger effect = lower value 1.01 | locus YJL154C, strain vps35, stronger effect = lower value 1.02 | locus YJL164C, strain tpk1, stronger effect = lower value 1.04 | locus YJL166W, strain qcr8, stronger effect = lower value 1.03 | locus YJL168C, strain set2, stronger effect = lower value 1 | locus YJL187C, strain SWE1 (second series), stronger effect = lower value 1 | locus YJL187C, strain SWE1, stronger effect = lower value 1.01 | locus YJR043C, strain POL32, stronger effect = lower value 0.992 | locus YJR066W, strain TOR1, stronger effect = lower value 0.937 | [2] 1 | locus YKL009W, strain mrt4, stronger effect = lower value 1.01 | locus YKL068W, stronger effect = lower value 1 | locus YKL085W, strain MDH1 (second series), stronger effect = lower value 1.01 | locus YKL085W, strain MDH1, stronger effect = lower value 1.01 | locus YKL160W, strain elf1, stronger effect = lower value 1.04 | locus YKR001C, strain vps1, stronger effect = lower value 0.993 | locus YKR026C, strain gcn3, stronger effect = lower value 1.02 | locus YKR091W, strain srl3, stronger effect = lower value 1.02 | locus YLL001W, strain dnm1, stronger effect = lower value 1.03 | locus YLL026W, stronger effect = lower value 1.01 | locus YLL041C, strain sdh2, stronger effect = lower value 1.01 | locus YLR027C, strain aat2, stronger effect = lower value 1.01 | locus YLR039C, strain RIC1, stronger effect = lower value 1.05 | locus YLR058C, strain SHM2, stronger effect = lower value 1.01 | locus YLR102C, strain apc9, stronger effect = lower value 1 | locus YLR113W, strain HOG1, stronger effect = lower value 0.985 | locus YLR221C, strain rsa3, stronger effect = lower value 1.03 | locus YLR258W, strain gsy2, stronger effect = lower value 1.02 | locus YLR262C, strain YPT6 (second series), stronger effect = lower value 1.06 | locus YLR262C, strain YPT6, stronger effect = lower value 1.02 | locus YLR268W, strain sec22, stronger effect = lower value 1.01 | locus YLR320W, strain mms22, stronger effect = lower value 1.05 | locus YLR330W, strain CHS5, stronger effect = lower value 1 | locus YLR342W, strain FKS1 (second series), stronger effect = lower value 1.01 | locus YLR342W, strain FKS1, stronger effect = lower value 1.02 | locus YLR357W, strain rsc2, stronger effect = lower value 1.05 | locus YLR370C, strain arc18, stronger effect = lower value 1.02 | locus YLR371W, strain rom2, stronger effect = lower value 0.991 | locus YLR384C, strain iki3, stronger effect = lower value 1.03 | locus YLR418C, strain cdc73, stronger effect = lower value 1.01 | locus YML016C, strain PPZ1, stronger effect = lower value 1 | locus YML032C, strain rad52, stronger effect = lower value 0.994 | locus YML120C, strain ndi1, stronger effect = lower value 1.03 | locus YML124C, strain tub3, stronger effect = lower value 1.01 | locus YMR058W, strain fet3, stronger effect = lower value 1.02 | locus YMR078C, strain ctf18, stronger effect = lower value 1.01 | locus YMR125W, strain sto1, stronger effect = lower value 1.04 | locus YMR129W, stronger effect = lower value 1.01 | locus YMR205C, strain PFK2, stronger effect = lower value 1.04 | locus YMR223W, strain ubp8, stronger effect = lower value 1.02 | locus YMR231W, strain pep5, stronger effect = lower value 1.02 | locus YMR307W, strain GAS1, stronger effect = lower value 1.01 | locus YNL067W, strain RPL9B, stronger effect = lower value 1.01 | locus YNL071W, strain lat1, stronger effect = lower value 1.03 | locus YNL183C, strain NPR1, stronger effect = lower value 0.962 | locus YNL209W, strain ssb2, stronger effect = lower value 1.01 | locus YNL233W, strain BNI4, stronger effect = lower value 1.01 | locus YNL248C, strain rpa49, stronger effect = lower value 1.03 | locus YNL250W, strain rad50, stronger effect = lower value 1.05 | locus YNL271C, strain bni1, stronger effect = lower value 1.02 | locus YNL298W, strain CLA4, stronger effect = lower value 1.01 | locus YNL307C, strain MCK1, stronger effect = lower value 1.01 | locus YNL322C, strain KRE1 (second series), stronger effect = lower value 1.04 | locus YNL322C, strain KRE1, stronger effect = lower value 1 | locus YNR049C, strain mso1, stronger effect = lower value 1.02 | locus YNR052C, strain pop2, stronger effect = lower value 1.01 | locus YOL006C, strain TOP1, stronger effect = lower value 1.05 | locus YOL012C, strain htz1 0.886 | locus YOL147C, strain pex11, stronger effect = lower value 1.01 | locus YOR001W, strain rrp6, stronger effect = lower value 1.04 | locus YOR061W, strain CKA2, stronger effect = lower value 1 | locus YOR069W, strain VPS5, stronger effect = lower value 1.01 | locus YOR070C, strain gyp1, stronger effect = lower value 1.03 | locus YOR080W, strain dia2, stronger effect = lower value 1.04 | locus YOR083W, strain WHI5, stronger effect = lower value 1.04 | locus YOR106W, strain vam3, stronger effect = lower value 1.06 | locus YOR136W, strain idh2, stronger effect = lower value 1.01 | locus YOR144C, strain elg1, stronger effect = lower value 1 | locus YOR184W, strain ser1, stronger effect = lower value 1.01 | locus YOR231W, strain MKK1, stronger effect = lower value 1 | locus YOR265W, strain rbl2, stronger effect = lower value 1.06 | locus YOR270C, strain vph1, stronger effect = lower value 1.08 | locus YOR290C, strain snf2, stronger effect = lower value 0.979 | locus YOR316C, strain cot1, stronger effect = lower value 1.01 | locus YPL051W, strain arl3, stronger effect = lower value 1.03 | locus YPL078C, strain atp4, stronger effect = lower value 1.03 | locus YPL106C, strain sse1, stronger effect = lower value 1.03 | locus YPL240C, strain hsp82, stronger effect = lower value 1.02 | locus YPL256C, strain CLN2, stronger effect = lower value 0.985 | locus YPR119W, strain clb2, stronger effect = lower value 1.01 | locus YPR141C, strain kar3, stronger effect = lower value 1.01 | locus YPR163C, strain tif3, stronger effect = lower value 1.01 | locus YPR167C, strain met16, stronger effect = lower value 1.01 | strain wtn01, stronger effect = lower value 1.02
